Assay outcomes (PubChem)
This is a sample that favours compounds with a hit; in the whole collection about 1.1% have one here.
VDR inh – blocks the human vitamin D receptor; P11473; actives 0.93% (n = 400,000); AID 504847; VDR-SRC2-3 peptide fluorescence polarization, 2 h; Potency, µM, most hits filed as inhibitors
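Two reagent solutions held at 4 deg C in the dark were dispensed, compounds pinned at 23 nl, and the mixture incubated 2 h at room temperature. Read-out: fluorescence polarization of VDR–SRC2-3 peptide binding.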
Pin1 inhibitor – human Pin1 inhibition | Q13526 | Pin1 FP peptide displacement, HiFluor488, 10 min | Potency, µM (titrated, usually from 115 µM), actives largely listed as inhibitors | actives 0.009% (n = 390,000) | AID 504891; active = well fitted inhibition curve with a large enough effect in the polarisation, with a control signal flat, not every such curve was filed as active; inconclusive = small, poorly fitted or top-dose-only effect, or effect the other way, or a change in a side signal; inactive = no such curve, though single readings can be large or run the other way; the % refers to the polarisation
Target sequence (Q13526 whole entry, looked up): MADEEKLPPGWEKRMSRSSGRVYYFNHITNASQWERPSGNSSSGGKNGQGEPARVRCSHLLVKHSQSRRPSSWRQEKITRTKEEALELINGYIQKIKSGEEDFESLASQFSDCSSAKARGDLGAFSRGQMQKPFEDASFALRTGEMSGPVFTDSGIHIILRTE
Tb PFK inh – inhibitors of T. brucei phosphofructokinase; O15648; T. brucei PFK, ADP-Glo luminescence; Potency, µM (titrated, usually from 57.5 µM), hits mostly inhibitors; actives 0.17% (n = 330,000); also: nearly all actives have a fitted effect of over 60% in size
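ADP-Glo luminescence quantified ADP after 45 min at room temperature, with 1.25 nM T. brucei PFK, 0.1 mM ATP and 0.5 mM fructose-6-phosphate in pH 8.0 TEA buffer. qHTS titrations up to 57 µM; curves classified by quality.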
PGK inhibitor – T. brucei PGK inhibition. PGK/GAPDH coupled, Kinase-Glo luminescence, 60 min. Potency, µM (highest dose often 57.5 µM), most hits filed as inhibitors. actives 0.043% (n = 380,000). AID 602233; also: nearly all actives have a fitted effect of over 60% in size
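Luminescent ATP detection (Kinase-Glo Plus) follows a 60-minute room-temperature incubation, with wells lacking PGK as controls. Buffer: 100 mM TEA (pH 7.6), 5 mM MgCl2, 0.01% Tween-20. Coupling enzyme GAPDH (100 nM final) supplies unstable 1,3-BPG in-well.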
GLS inh – glutaminase GLS (human) inhibition; GLS enzymatic activity, qHTS titration; actives 0.21% (n = 410,000); Potency, µM (titrated, usually from 45.5 µM), hits mostly inhibitors; O94925; AID 624170
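Glutamate formation by hKGA was monitored fluorometrically using coupled glutamate oxidase, HRP and Amplex Red. Substrate was added as 1 mM L-glutamine solution; incubation was 30 min at RT after an initial read.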
Hits are given with their value; . = inactive; ? = inconclusive; / = no result given; ! = a repeat was not active; [ ] = dose if it differs, or a comment. Unless noted, calls follow the shape of the dose curve; as a rule, active = well fitted curve in the direction sought with a large enough effect; inconclusive = small, poorly fitted or top-dose-only effect, or another doubt; inactive = no such curve, though single readings can be large; an effect the other way counts as inactive or inconclusive.

SMILES	VDR inh	Pin1 inhibitor	Tb PFK inh	PGK inhibitor	GLS inh
O=C(/C(=C\c1ccccc1)c1nc2ccccc2[nH]1)c1ccc(Cl)cc1	?	.	.	.	.
COc1cccc(N=c2oc3c(C)ncc(CO)c3cc2C(=O)Nc2ccccc2OC)c1	/	/	.	/	/
Cc1ccc(Cn2c(SCCN3CCCCC3)nc3c2c(=O)[nH]c(=O)n3C)cc1	89µM	.	?	.	.
CN(C)CC(=O)c1ccc(-c2ccccc2)cc1	?	.	.	.	.
O=C(O)Cc1ccc(S(=O)(=O)N2CCCC2)s1	.	.	.	?	?
CCN(CC)c1ccc2c(-c3ccc(S(=O)(=O)O)cc3S(=O)(=O)[O-])c3ccc(=[N+](CC)CC)cc-3oc2c1	40µM	?	.	?	?
CC(C)[C@H](NS(=O)(=O)c1ccc2c(c1)OCCO2)C(=O)OCC(=O)Nc1cc(Cl)ccc1Cl	79µM	.	.	.	.
O=C1[C@H]2CCC=C[C@H]2[C@H](c2ccccc2Br)N1Cc1ccccc1	56µM	?	.	.	.
CCOC(=O)c1c(C)oc2c1c(CN1CCN(CCO)CC1)c(O)c1ccccc12	?	?	.	.	.
Cc1cc(Cl)n2c(nc3ccccc32)c1C#N	40µM	.	.	.	.
Cc1cc(C)cc(NC(=O)Oc2ccccc2N2CCCCC2)c1	.	.	.	.	10µM
O=C(OCC(=O)N1N=C(c2ccc(Cl)cc2)CC1c1ccco1)c1cncc(Br)c1 (stereo unspecified)	70.8µM	.	.	.	.
CC1(C)CCC(=O)c2ccccc21	.	.	/	.	.
Cc1ccc(NC(=O)CN2C(=O)S/C(=C\c3cc(Cl)c(OCC(=O)O)c(Cl)c3)C2=O)cc1	70.8µM	/	.	?	?
COC(=O)[C@@H](N)CS	20µM!	.	.	.	.
COc1ccc([C@]23Cc4ccccc4C(O2)C2=C(O3)C(=O)c3ccccc3C2=O)cc1	/	/	.[11.5 µM]	/	/
Oc1ccc(/C=N/N2CCCCC2)c(O)c1	.	.	.	.	6.31µM
N#CC1=C(S)N(c2ccccc2)C(c2ccc(-c3ccccc3Cl)o2)NC1=O (stereo unspecified)	39.8µM	.	.	.	.
CC1=C(c2ccc(C)cc2)S(=O)(=O)NC1=NCCCN1CCN(c2ccccc2F)CC1	.	.	/	.	.
O=C(NC1CCCCC1)C(c1cccs1)N(C(=O)c1ccccn1)c1ccccc1 (stereo unspecified)	.	.	.	/	.
CN1C/C(=C/c2ccccc2[N+](=O)[O-])C(=O)/C(=C\c2ccccc2[N+](=O)[O-])C1	71µM	?	/	.	.
CCOC(=O)c1sc(=S)n(C)c1NC(=O)c1ccc(OC)cc1	50µM	.	?	.	.
CCCc1c(C(=O)N/N=C(\C)c2ccc(CC(C)C)cc2)nnn1-c1nonc1N	/	/	/	.	.
N#C/C(=C\c1cccc(O)c1)C(=O)N1CCCCC1	.	.	.	.	.
CC12CCC=CC1C(c1cccc(Br)c1)N(Cc1ccccc1)C2=O (stereo unspecified)	?	.	/	/	/
SMILES	VDR inh	Pin1 inhibitor	Tb PFK inh	PGK inhibitor	GLS inh
COc1ccc(N2Cc3cccc(C(=O)Nc4cc(C)cc(C)c4)c3C2=O)cc1	.	?	/	.	.
COc1ccc(CN2C(=O)C(CC(=O)NCc3cccc4ccccc34)CC(C(=O)N(C(C)C)C(C)C)=C2C)cc1 (stereo unspecified)	/	/	/	/	.
Clc1ccccc1-c1nc(Nc2ccncc2)c2ccccc2n1	35µM	/	/	/	/
O=[N+]([O-])c1ccc(Cl)c(S(=O)(=O)NC2=NCCC2)c1	.	.	.	.	.
COc1cc2nc(NCCc3ccccc3)n3nc(-c4cccnc4)nc3c2cc1OC	.	.	/	.	.
Oc1ccc2ccccc2c1CNc1ccc2ccccc2c1	.	.	/	.	.
CCN1/C(=C\C=C2\C(=O)N(C)C(=S)N2C)Sc2ccccc21	.	.	.	.	?
N#Cc1ccc2sn(-c3ccccc3)c(=O)c2c1	/	/	/	.	6.31µM
CC(C)COc1cccc(-c2cc(C(=O)N/N=C/c3ccncc3)c3ccccc3n2)c1	.	?	.	.	.
CC1(C)CCCN(C(=O)c2coc(=O)c(Br)c2)C1	.	/	.	6.31µM	10µM
O=c1cc(CO)oc(C(Nc2ccccn2)c2cccc(F)c2)c1O (stereo unspecified)	16µM	.	.	.	.
